Results published in PubChem BioAssay AID1347418 (Sanford-Burnham Center for Chemical Genomics, 2020).
Screen size: about 1,300 compounds; about 750 (58%) were called active. The list shows a part of the results. Unmarked numbers belong to inactive results.

Each compound was assayed against Sulfhydryl oxidase 1 (Homo sapiens) (UniProt O00391) (assay: inhibition of human sulfhydryl oxidase QSOX1 – biochemical, ROS-Glo H2O2 luminescence, HTS, primary screen (AID 1347418)). Conditions: recombinant QSOX1, ROS-Glo H2O2 luminescence; at 12.5 µM; active compounds read high; active = any value above zero.
Sulfhydryl oxidase 1 (Homo sapiens), sequence (O00391 whole entry, looked up): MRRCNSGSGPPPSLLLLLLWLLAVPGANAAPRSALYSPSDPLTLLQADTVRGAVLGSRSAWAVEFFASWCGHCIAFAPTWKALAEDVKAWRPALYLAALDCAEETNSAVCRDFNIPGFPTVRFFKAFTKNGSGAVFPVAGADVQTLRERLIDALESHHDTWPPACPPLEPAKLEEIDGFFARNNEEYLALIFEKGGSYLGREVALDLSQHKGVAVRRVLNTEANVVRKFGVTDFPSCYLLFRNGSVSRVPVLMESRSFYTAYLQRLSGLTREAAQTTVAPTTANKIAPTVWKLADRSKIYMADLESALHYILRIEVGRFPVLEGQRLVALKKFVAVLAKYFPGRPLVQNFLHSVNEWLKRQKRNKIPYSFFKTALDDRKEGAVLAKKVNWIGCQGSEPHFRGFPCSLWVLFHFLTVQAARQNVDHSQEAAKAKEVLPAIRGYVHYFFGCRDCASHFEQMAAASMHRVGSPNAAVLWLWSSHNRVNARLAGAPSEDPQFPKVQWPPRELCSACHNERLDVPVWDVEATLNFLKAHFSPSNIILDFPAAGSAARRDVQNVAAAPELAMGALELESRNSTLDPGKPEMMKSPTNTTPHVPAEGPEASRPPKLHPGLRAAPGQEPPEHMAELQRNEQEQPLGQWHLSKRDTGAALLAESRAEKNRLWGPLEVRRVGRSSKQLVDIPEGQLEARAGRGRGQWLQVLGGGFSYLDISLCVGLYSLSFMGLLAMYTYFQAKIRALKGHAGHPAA

| SMILES | inhibition |
| --- | --- |
| C#CCCN | 0.1% (active) |
| CCN1CCC[C@H]1CNC(=O)c1cc(S(N)(=O)=O)ccc1OC | -1.2% |
| COc1ccc(NC(=O)/C=C/c2ccc(Cl)cc2)cc1 | 12.1% (active) |
| Oc1ccc(C2CNCc3sccc32)cc1O (stereo not drawn) | 15.7% (active) |
| Nc1nc2c(ncn2COCCO)c(=O)[nH]1 | 0% |
| CC(C)(C)NCC(O)c1cc(O)cc(O)c1 (stereo not drawn) | -2% |
| CC(=O)CCCCn1c(=O)c2c(ncn2C)n(C)c1=O | 5.8% (active) |
| N[C@@H](Cc1ccc(O)c(O)c1)C(=O)O | 9.8% (active) |
| N#C/C(=C\c1ccc(-c2cc(Cl)ccc2Cl)o1)C(=O)Nc1cccc2ncccc12 | 3.5% (active) |
| CCCCCCCCCCCCCCC[C@H](O)[C@H](N)CO | 7.8% (active) |
| COc1cc2ncnc(Nc3cccc(Cl)c3)c2cc1OC | -1.3% |
| CCCN(CC1CC1)c1nc(C)nc(Nc2c(Cl)cc(Cl)cc2Cl)c1Cl | 0.1% (active) |
| CCN(CC)CCOC(=O)c1ccc(N)cc1 | -3.4% |
| O=C(O)Cc1c[nH]c2ccc(O)cc12 | 15.6% (active) |
| Nc1c2c(nc3ccccc13)CCCC2 | -3.1% |
| CNCCC(Oc1ccc(C(F)(F)F)cc1)c1ccccc1 (stereo not drawn) | 2.1% (active) |
| O=C(O)CP(=O)(O)O | -4% |
| O=C(O)/C=C/c1ccc(O)c(O)c1 | 9.6% (active) |
| Cc1cc(C)c(/C=C2\C(=O)Nc3ccccc32)[nH]1 | 36.3% (active) |
| Clc1ccc2c(c1)C(N1CCNCC1)=Nc1ccccc1O2 | 2.5% (active) |
| CN(C)CCN(Cc1cccs1)c1ccccn1 | 7% (active) |
| CC(C)(C)c1ccc(C(O)CCCN2CCC(C(O)(c3ccccc3)c3ccccc3)CC2)cc1 (stereo not drawn) | -4% |
| N[C@@H](COP(=O)(O)O)C(=O)O | -1.4% |

| SMILES | inhibition |
| --- | --- |
| CCN1C(=O)C=CC1=O | -3.8% |
| NCCNC(=O)c1ncsc1-c1cccc(F)c1 | 0.5% (active) |
| O=C(O)COCCN1CCN(C(c2ccccc2)c2ccc(Cl)cc2)CC1 (stereo not drawn) | 0.5% (active) |
| FC(F)(F)c1ccccc1-n1ccnc1 | 4% (active) |
| CC1CC2C3CCC4=CC(=O)C=C[C@]4(C)[C@@]3(F)[C@@H](O)C[C@]2(C)[C@@]1(O)C(=O)CO (stereo partly drawn) | 2.3% (active) |
| CCCn1c(=O)c2[nH]c(-c3ccc(OCC(=O)NCCN)cc3)nc2n(CCC)c1=O | 0.5% (active) |
| CCCC[C@@]1(C2CCCC2)Cc2cc(OCC(=O)O)c(Cl)c(Cl)c2C1=O | 4.2% (active) |
| OC(CCN1CCCCC1)(c1ccccc1)C1CCCCC1 (stereo not drawn) | -2.5% |
| CCOC(=O)[C@H](CCc1ccccc1)N[C@@H](C)C(=O)N1[C@H](C(=O)O)C[C@H]2CCCC[C@@H]21 | 2.6% (active) |
| CNCCCC1c2ccccc2C=Cc2ccccc21 | -4.7% |
| C[C@]12CC[C@@H]3c4ccc(O)cc4CC[C@H]3[C@@H]1CCC2=O | -1.6% |
| CC(COc1ccccc1)N(CCCl)Cc1ccccc1 (stereo not drawn) | 9.5% (active) |
| CC(C)(C=O)Cc1cc(C(C)(C)C)c(O)c(C(C)(C)C)c1 | -0.1% |
| Cn1cc(C(F)(F)F)nc1-c1ccc(OCC(O)CNCCOc2ccc(O)c(C(N)=O)c2)cc1 (stereo not drawn) | 5.6% (active) |
| CN(C)c1nc2c(Br)c(Br)c(Br)c(Br)c2[nH]1 | 7% (active) |
| Cn1c(=O)c2[nH]cnc2n(C)c1=O | 2.2% (active) |
| OCc1ccc(-c2nn(Cc3ccccc3)c3ccccc23)o1 | -2.6% |
| C=C(C)C1CC=C(C(=O)O)CC1 (stereo not drawn) | -1.3% |
| COC(=O)[C@H](NC(=O)c1cc(-c2ccccc2)nc2ccccc12)c1ccccc1 | 4.9% (active) |
| C[C@H](NC(CCc1ccccc1)C(=O)O)C(=O)N1CCC[C@H]1C(=O)O (stereo partly drawn) | -2.6% |
| Nc1ccc(N2C(=O)c3ccccc3C2=O)c(Cl)c1 | 10.7% (active) |
| CSC(=N)N | -7.4% |
| Nc1ccc(-c2ccc3ccccc3n2)cc1 | 14.6% (active) |

| SMILES | inhibition |
| --- | --- |
| Cc1cc(NC2CCCCC2)nc(-n2nc(C)cc2C)n1 | 1.1% (active) |
| CN(C)C(=O)/N=N/C(=O)N(C)C | 8.2% (active) |
| CNCCC(Oc1ccccc1OC)c1ccccc1 (stereo not drawn) | -2.5% |
| CN(C)S(=O)(=O)c1ccc2c(c1)/C(=C/c1cc3c([nH]1)CCCC3)C(=O)N2 | -4.7% |
| COC(=O)C1=C(C)NC(C)=C(C(=O)OC)C1c1ccccc1[N+](=O)[O-] | -1.1% |
| Cc1cn[nH]c1 | 1.9% (active) |
| NS(=O)(=O)c1cc2c(cc1Cl)NC(C1CC3C=CC1C3)NS2(=O)=O (stereo not drawn) | -0.4% |
| C=C[C@@]1(C)CC(=O)[C@]2(O)[C@@]3(C)[C@H](O)CCC(C)(C)[C@@H]3[C@H](O)[C@H](OC(C)=O)[C@@]2(C)O1 | 19.3% (active) |
| O=C(O)c1ccccc1Nc1cccc(OCc2ccc3ccccc3n2)c1 | 7.4% (active) |
| Cc1cnc(NC(=O)C2=C(O)c3ccccc3S(=O)(=O)N2C)s1 | 5.4% (active) |
| Oc1cc2c(cc1O)C(c1ccccc1)CNCC2 (stereo not drawn) | 5.7% (active) |
| CCc1c(C)[nH]c2c1C(=O)C(CN1CCOCC1)CC2 (stereo not drawn) | -0.8% |
| CCSC(=N)N | 0.7% (active) |
| Cc1nc2sccn2c(=O)c1CCN1CCC(=C(c2ccccc2)c2ccc(F)cc2)CC1 | 1.2% (active) |
| CCCCNc1cc(C(=O)O)cc(S(N)(=O)=O)c1Oc1ccccc1 | -3.4% |
| Nc1ncnc2c1ncn2[C@@H]1O[C@H](COP(=O)(O)CP(=O)(O)OP(=O)(O)O)[C@H](O)C1O (stereo partly drawn) | -6.5% |
| Oc1cc2c(c(Cl)c1O)CCNCC2c1ccccc1 (stereo not drawn) | 24.1% (active) |
| COc1cc(C(O)CO)ccc1OS(=O)(=O)O (stereo not drawn) | 0.6% (active) |
| Cc1ccccc1C(OCCN(C)C)c1ccccc1 (stereo not drawn) | -1.5% |
| c1cc(CN2CCCCC2)cc(OCCCNc2nc3ccccc3s2)c1 | 3.8% (active) |
| CCN(CC)CCNC(=O)c1cc(Cl)c(N)cc1OC | -4.7% |
| O=c1[nH]c2cc(Cl)ccc2c(O)c1-c1ccc(Oc2ccccc2)cc1 | -2.9% |
